Results: PubChem BioAssay (NCI)
The panel holds about 79,000 compounds, 15% with a hit somewhere; the sample as a whole holds those more often. A number with no mark means an inactive call. Calls of active or inactive are those of the source. No stated cut-off is given here; in the data, active means growth inhibition above about 70%; inactive means the rest. Where a SMILES comes first, the peptide text is derived from it. The star is where a group is joined. Boc = CC(C)(C)OC(=O)*; Bn = c1ccc(C*)cc1

How the values were obtained:
[1] = NCI Yeast Anticancer Drug Screen. Data for the rad50 strain (AID 155);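 further: 0% = growth of vehicle-only cultures of the same strain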; settings: S. cerevisiae rad50 strain growth inhibition; at 50.0 µM; stronger effect = higher value
Method in brief: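 Readout: growth inhibition relative to vehicle-treated cultures. Compound exposure was carried out in a genetically defined yeast strain deficient in DNA damage repair.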

[2] = NCI Yeast Anticancer Drug Screen. Data for the mec2-1 strain (AID 157); settings: S. cerevisiae mec2-1 strain, at 50.0 µM, stronger effect = higher value
Method in brief: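 Mutant yeast (mec2-1) grown with compound; growth inhibition relative to vehicle control reported.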

[3] = NCI Yeast Anticancer Drug Screen. Data for the sgs1 mgt1 strain (AID 161);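 further: 0% = growth of cultures given vehicle only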; settings: S. cerevisiae sgs1 mgt1 strain, at 50.0 µM, stronger effect = higher value
Method in brief: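 Yeast cells carrying a defined DNA-repair defect were exposed to test compounds. Growth inhibition was measured relative to vehicle-treated controls.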

[4] = NCI Yeast Anticancer Drug Screen. Data for the cln2 rad14 strain (AID 165);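 further: 0% = growth equal to vehicle treated cultures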; settings: S. cerevisiae cln2 rad14 strain, at 50.0 µM, stronger effect = higher value
Method in brief: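 Readout is yeast growth inhibition versus vehicle-treated controls, using a strain with cln2 and rad14 alterations exposed to compound.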

[5] = NCI Yeast Anticancer Drug Screen. Data for the bub3 strain (AID 167); settings: S. cerevisiae bub3 mutant strain, at 50.0 µM, stronger effect = higher value
Method in brief: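 Readout: yeast growth inhibition, expressed relative to vehicle-only wells. The test organism is a mutant strain from a panel with lesions in DNA repair or checkpoint genes.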

[6] = NCI Yeast Anticancer Drug Screen. Data for the mlh1 rad18 strain (AID 175); settings: S. cerevisiae mlh1 rad18 strain growth inhibition; at 50.0 µM; stronger effect = higher value
Method in brief: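 Genetically defined yeast (DNA repair-deficient) exposed to compounds; growth inhibition determined relative to vehicle.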

Row | SMILES | growth inhibition [1] | growth inhibition [2] | growth inhibition [3] | growth inhibition [4] | growth inhibition [5] | growth inhibition [6]
1 | CCCC1(CCC)NC(=O)N(CC(N)=O)C1=O | 7.45% | 0.1% | -9.5% | -20.6% | -9.1% | 16.1%
2 | CS(=O)(=O)OC1COCOC1C1OCOCC1OS(C)(=O)=O (stereo not given) | 7.8% | 1.35% | 10.5% | -10.4% | -6% | -0.55%
3 | CN(C)c1ncnc2ncn(C3OC(CO)C(O)C3O)c12 (stereo not given) | 67.6% | 46.6% | 60.2% | 7.3% | -13.2% | 61.7%
4 | CC(=O)OCC(=O)[C@@]1(O)CC[C@H]2[C@@H]3C[C@@H](C)[C@@]4(O)CC5(CC[C@]4(C)[C@H]3[C@@H](O)C[C@@]21C)OCC(C)(C)CO5 | 0.35% | 16.2% | 27.1% | 28.6% | -6.2% | -11.2%
5 | CC(C)=C1C(=O)C[C@]2(C)C/C=C(\C)CC/C=C(\C)CC[C@@H]12 | 39.5% | 40.9% | 62.5% | 46.2% | 58.9% | 38.8%
6 | O=C(c1ccc(C2CCCCC2)cc1)C(C(c1ccccc1)N1CCOCC1)N1CCOCC1 (stereo not given) | -54.7% | -16.6% | -19.9% | -10.6% | -3.75% | 23.9%
7 | O=NNc1ccc(SSc2ccc(NN=O)cc2)cc1 | 39.8% | 9.5% | 22.9% | 44.9% | 8.05% | 31.1%
8 | O=C1c2c(Cl)cccc2C(c2ccccc2)c2cccc(Cl)c21 | 29% | -4.15% | -1.55% | -11.5% | 7.35% | 23.2%
9 | O=C(O)/C(Cc1ccnc2ccccc12)=N\O | -1.35% | 2.7% | -15.4% | -0.05% | -22.7% | 0.4%
10 | COc1ccccc1-c1ccc([N+](=O)[O-])cc1[N+](=O)[O-] | 18.9% | -5.7% | -1.9% | 8.65% | 22.2% | 14.8%
11 | NC(Cc1ccccc1)C(=O)CCl (stereo not given) | 31.6% | 29.8% | 40.8% | 18.4% | 36.2% | 46.5%
12 | Nc1nc(Cl)cc(Oc2ccc(Cl)cc2)n1 | 9.65% | -17.6% | 22.6% | 2.5% | 17% | -30.6%
13 | c1ccc(CNC(c2ccccc2)C(NCc2ccccc2)c2ccccc2)cc1 (stereo not given) | -7.35% | -0.75% | -14.3% | -38.4% | 6.15% | 10.2%
14 | CC(=N\N=C\c1ccccn1)/C(C)=N/N=C(C)/C(C)=N/N=C/c1ccccn1 | 29.1% | 17.9% | 7.9% | 11.4% | 1.95% | -23.1%
15 | Nc1nc(N)nc(-c2ccccc2-c2nc(N)nc(N)n2)n1 | -5.65% | -2.85% | 3.45% | -18% | 14.2% | 6.65%
16 | O=C(O)c1cc(-c2ccccc2Cl)nc2ccccc12 | 10.7% | -6.55% | -8.3% | -10.7% | 19.8% | 0.45%
17 | CCCCCCC#CC(=O)O | 7.8% | -3.6% | 0.5% | 16.1% | -4.3% | 30.4%
18 | O=C(CBr)OCCC1CCCCC1 | 49.2% | 4.7% | 47.9% | -36.5% | 3.05% | 32.5%
19 | CC(C)(S)CNCCSC(=O)c1ccccc1 | 2.8% | -0.2% | 23.1% | -16.1% | 63.5% | 30.1%
20 | COc1ccc(Cl)cc1NC(C)=O | 5.1% | 8.1% | 5.2% | 7.25% | 3.7% | -7.65%

Row | SMILES | growth inhibition [1] | growth inhibition [2] | growth inhibition [3] | growth inhibition [4] | growth inhibition [5] | growth inhibition [6]
21 | C=C1C(=O)O[C@@H]2/C=C(\C)CC/C=C(/COC(C)=O)C[C@@H](OC(C)=O)[C@@H]12 | 7.4% | -28.2% | 20.1% | 0.35% | -1.4% | -30.1%
22 | COc1ccc(OC)c2nc3c(C(=O)NCCN(C)C)cccc3nc12 | -15.7% | -25.5% | -55.7% | -35.2% | -31.4% | -68.1%
23 | CC(C)(C)[Si](C)(C)OCCCC#CCO | 12.1% | -5.3% | -3.85% | 14.4% | -13.6% | 24.3%
24 | COc1c(O)c(/C=C/C(=O)NN)cc2ccoc12 | -4.75% | -10.3% | -25.1% | -16.5% | 15.8% | -23.9%
25 | CC(=O)CC(C)(C)NC(=S)Nc1ccc(O)cc1 | 99.7% (active) | 99.5% (active) | 99.8% (active) | 98.8% (active) | 99.8% (active) | 99.8% (active)
26 | CCOCCOC(=O)CCC1CCCCC1 | 29.8% | 16.5% | 9.1% | 11.2% | 19% | 29.6%
27 | COc1cc2c(cc1OC)C(c1ccccc1[N+](=O)[O-])=NCC2 | 0.2% | -0.8% | 29.7% | 11.7% | 22.5% | 15.2%
28 | CCOC(=O)C1/C(=N\N=C2\c3c(nnp3N(CCOS(C)(=O)=O)CCOS(C)(=O)=O)C(C(=O)OCC)C(c3ccc(OC(C)=O)cc3)C2C(=O)OCC)c2c(nnp2N(CCOS(C)(=O)=O)CCOS(C)(=O)=O)C(C(=O)OCC)C1c1ccc(OC(C)=O)cc1 (stereo not given) | 6.75% | -0.05% | -3.85% | 4.25% | 10.3% | -4.5%
29 | Cc1ccc(NC(=O)Nc2ccccc2Cl)cc1Cl | 12.6% | 17.5% | 6.1% | -20.4% | 4.75% | -4.55%
30 | CCOC(=O)c1cc(C)[nH]n1 | -37.9% | -26.1% | -6.75% | -11.7% | -26.9% | 2.15%
31 | O=C(O)c1cccc(C(=O)O)c1C(=O)O.[NH-]C1CCCCC1[NH-].[Pt+2] | -17.8% | 0.1% | -15.5% | 22.1% | 7.8% | -34.3%
32 | O=c1c2ccccc2ncn1C1OC(CO)C(O)C1O (stereo not given) | 17.6% | -19.1% | -13.9% | 4.95% | 6.95% | -2.05%
33 | CCOC(=O)C1(c2ccccc2)CCNC(=O)CC1 (stereo not given) | 7.65% | 8.2% | 16.2% | -14.1% | 13.5% | 8.6%
34 | C(=N/Nc1ccccn1)/NN/C=N/Nc1ccccn1 | -7.6% | 6.25% | -3.8% | 7.1% | -2.45% | -4.9%
35 | CCCCC/C(C)=N\O | -19% | 3.8% | 3.35% | -13.6% | -7.15% | 13.2%
36 | COC(=O)C(/C(=N/N)C(=O)Nc1cccc(O)c1)c1nc2ccccc2[nH]c1=O (stereo not given) | -39.1% | -7.65% | -42% | -15.2% | -39.1% | -34.4%
37 | COC(=O)C(CC(C)C)NC(=O)CNC(=O)C(Cc1ccc(OCc2ccccc2)cc1)NC(=O)C(COCc1ccccc1)NC(=O)OC(C)(C)C (stereo not given) (Boc-S(Bn)Y(Bn)GL-OMe; configuration not given here) | -26.8% | -22.6% | -23.8% | 11.8% | 2.65% | -10.5%
38 | CCOP(=O)(OCC)C(C(=O)OC)C(=O)C(=O)Nc1cccc([N+](=O)[O-])c1 (stereo not given) | 7.8% | -5.85% | 23.2% | -58.6% | 0.35% | 1.45%
39 | O=C(NCCc1c[nH]c2ccccc12)C(F)(F)F | -15.8% | 7.6% | 18.2% | 6.85% | 29.2% | 0.3%
40 | CC(=O)Nc1cc(CN2CCCCC2)c(O)c2ncccc12 | -8.65% | -21.4% | -38.3% | -36% | -35.1% | -8.05%
